Test results taken from PubChem BioAssay (NCI).
Several values for one entry are separate records, joined by “and”; a condition that tells them apart may be missing. Equal values may be shown once. About 83,000 compounds went through this panel and 20% of them were active in at least one assay; those are over-represented in the sample as a whole.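 Cell lines were cultured in 96-well plates, exposed to a single compound concentration, and assessed for percent growth 48 hours later.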 Activity calls are given as the source filed them.

test system: OVCAR-8 ovarian; experiment: NCI-60 one-dose screen, 48 h (100 = growth as untreated, 0 = no growth, -100 = all killed); conditions: 10 µM
Procedure: Growth inhibition of the OVCAR-8 human tumor cell line is measured as a screen for anti-cancer activity. Cells are grown in 96 well plates and exposed to the test compound for 48 hours. Compounds are tested at a single concentration, which is 10^-5 M for most compounds. The reported endpoint is percent growth (GI% or GIPRCNT), where numbers from 0 - 100% represent growth inhibition, and numbers from -100% - 0 represent cell death. For example, a value of 40 represents 60% growth inhibition. A value of 0 means no net growth occurred over the course of the experiment. A value of -40 indicates 40% of cells at the beginning of the experiment died by the end of the experiment. A value of -100 means all cells are dead at the end of the experiment.
NCI-60 Human Tumor Cell Lines Screen was performed using the standard one-dose NCI protocol, which is described in more detail at https://dtp.cancer.gov/discovery_development/nci-60/default.htm.
Compounds with GIPRCNT values below 10 were considered active. Activity score was based on GIPRCNT using the following formula: […]
Score is 0 for GIPRCNT values of 100 or above, 50 for GIPRCNT values of 0, and 100 for GIPRCNT values of -100.

| Structure (SMILES) | growth |
| --- | --- |
| Cc1cc(N=Nc2ccccc2C)ccc1N | 82.1% (inactive) |
| NCCc1ccc(OCc2ccccc2)c(OCc2ccccc2)c1 | 79.3% (inactive) |
| CCOC(=O)C(NC(=O)C(Cc1ccc(N(CCCl)CCCl)cc1)NC(C)=O)C(C)C (stereo not drawn) | 83.1% (inactive) |
| O=C1c2ccccc2C(=O)C(Cl)C1Cl (stereo not drawn) | 91.9% (inactive) |
| S=C(SSC(=S)N1CCCCC1)N1CCCCC1 | 92.4% (inactive) |
| Cc1ccc(C(=O)OC(C(=O)O)C(OC(=O)c2ccc(C)cc2)C(=O)O)cc1 (stereo not drawn) (tested in a mixture with another compound) | 61.4% (inactive) |
| CCC(=O)OC1CCn2c1nc1c2C(=O)C(C)=C(N2CC2)C1=O (stereo not drawn) | 3.32% (active) |
| Oc1cc[c]([Hg][Cl])cc1 | 105% (inactive) |
| CN1CCN(c2ccc([N+](=O)[O-])c3no[n+]([O-])c23)CC1 | -92.7% (active) |
| COc1cccc2c1cc([N+](=O)[O-])c1c(C(=O)O)cc3c(c12)OCO3 | 55.2% (inactive) |
| CC(=O)O[C@H]1C[C@@H]2OC3C=C(C)CCC3(C)[C@@]1(C)[C@@]21CO1 (stereo partly drawn) | -9.39% (active) and -19.9% (active) |
| CC[n+]1c(-c2ccccc2)c2cc(N)ccc2c2ccc(N)cc21 | 18.6% (inactive) |
| CCCCCCCCCCCC1CCCC(C)N1 (stereo not drawn) | 67.3% (inactive) |
| CC1=C2C(=O)[C@H]3[C@@H](CC=C4C[C@@H](O)CC[C@@]43C)[C@@H]2CC[C@]12O[C@@H]1C[C@H](C)CN[C@H]1[C@H]2C | 89.3% (inactive) |
| Oc1cccc2cccnc12 | 81.9% (inactive) and 101% (inactive) and 105% (inactive) |
| COc1ccccc1/C=C(/C)[N+](=O)[O-] | 85.6% (inactive) and 103% (inactive) |
| COc1ccc(OC)c(/C=C/[N+](=O)[O-])c1 | 11.8% (inactive) |

same assay, conditions: 100 µM

| Structure (SMILES) | growth |
| --- | --- |
| S=C(SSC(=S)N1CCCCC1)N1CCCCC1 | -43.4% (active) |
